In test [1] the target is T1, Aspartate--tRNA(Asp/Asn) ligase (Mycobacterium tuberculosis (strain ATCC 25618 / H37Rv)) (UniProt P9WFW3). Also: in the data most compounds retested in dose-response had high values.
T1 sequence (whole entry): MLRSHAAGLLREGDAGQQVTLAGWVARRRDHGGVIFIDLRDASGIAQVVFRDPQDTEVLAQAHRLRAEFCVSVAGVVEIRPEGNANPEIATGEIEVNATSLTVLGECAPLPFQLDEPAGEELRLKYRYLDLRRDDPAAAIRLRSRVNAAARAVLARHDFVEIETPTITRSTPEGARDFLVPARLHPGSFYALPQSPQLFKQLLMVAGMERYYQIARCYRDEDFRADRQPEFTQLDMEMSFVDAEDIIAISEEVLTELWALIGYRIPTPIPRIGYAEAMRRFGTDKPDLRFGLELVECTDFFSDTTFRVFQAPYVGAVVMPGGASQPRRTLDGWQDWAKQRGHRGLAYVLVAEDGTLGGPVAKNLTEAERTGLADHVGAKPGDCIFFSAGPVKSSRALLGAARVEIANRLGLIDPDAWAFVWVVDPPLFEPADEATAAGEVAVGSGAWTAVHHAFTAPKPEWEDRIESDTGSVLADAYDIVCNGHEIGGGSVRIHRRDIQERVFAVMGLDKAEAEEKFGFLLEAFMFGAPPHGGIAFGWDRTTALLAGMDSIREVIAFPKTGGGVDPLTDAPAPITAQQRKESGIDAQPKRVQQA
Kind of test: Assay for Asp RNA synthetase-1 from Mycobacterium tuberculosis. Type of test: functional. Further details: scale not given: direction of the effect not stated beside the values. The conditions noted are these: 30 µM.

Test [2] has as its target Shiga toxin 2 (Escherichia coli O157:H7) (UniProt P09385+P09386). Kind of test: E. coli 0.157:H7 Shiga Toxin SOP - stx2 screening assay. Particulars: 30 µM. Further details: scale not given: direction of the effect not stated beside the values. Type of test: functional.

`COc1ccc(CCC(=O)Nc2cccnc2N2CCCC2)cc1Br`: the Percent Effect in test [1] was -3.21%; in test [2] it was 28.3%.
The like results for `Cc1cc(C)n(C2CCCN(C(=O)C3=NN(C)C(=O)CC3)C2)n1` (stereo not drawn) were, in that order, 0.706% and 17.2%.
The like results for `N#Cc1ccccc1C(=O)N1C[C@H](CO)C[C@H](CN2CCCC2)C1` were, in that order, -4.69% and 0.715%.
The like results for `CC(C)C(Sc1nnc(C2CC2)n1C1CC1)C(=O)NCc1cccnc1` (stereo not drawn) were, in that order, -2.03% and -18.2%.
As for `CCn1ncnc1C(NC(=O)CC1CCN(C(C)C)CC1)C1CC1` (stereo not drawn), the Percent Effect in test [1] was 1.82%; in test [2], -13.7%.
In the same order, the values of `CC(C)c1noc(CN2CCN(C(=O)c3ccccc3F)CC2)n1` are -2.91% and 12.1%.
As to `CN(CCn1nc2ccccn2c1=O)CC(=O)NC1CC1`, the results for the Percent Effect in test [1] and in test [2] were -5.57% and -5.23%, respectively.
In the case of `O=C(NCc1ccoc1)NC1CCCN(c2ncccn2)C1` (stereo not drawn), the Percent Effect in test [1] is -2.64%; in test [2], 15.2%.
As for `O=C1CC2(CCN(Cc3ccoc3)C2)CN1c1ccc2c(c1)OCO2` (stereo not drawn), the Percent Effect is 5.29% in test [1] and -93.1% in test [2].
In the same order, the values of `COc1cc(/C=C/c2ncc(C(=O)O)s2)cc(Cl)c1O` are -0.0437% and -52.2%.
The like results for `CCN1CCN(c2ccc(F)cc2C(C)NCc2ccncc2)CC1` (stereo not drawn) were, in that order, -0.494% and 14.3%.
In the same order, the values of `CCS(=O)(=O)N1CCc2ccc(NC(=O)Nc3ccc(F)cc3F)cc21` are 1.65% and -10.5%.
On to `CCc1noc(C(C)N2CCN(c3ccc(C#N)cn3)CC2)n1` (stereo not drawn), for which the Percent Effect in test [1] is -2.49%; in test [2], -26.5%.
In the case of `COCCNC(=O)C[C@@H]1COC[C@H]2CN(C(=O)c3cnccn3)C[C@@H]12`, the Percent Effect in test [1] was -8.37%; in test [2], -20.7%.
For the compound `Cc1n[nH]c(C2CN(C(=O)c3cc(Cl)c[nH]3)CCO2)n1` (stereo not drawn), the Percent Effect in test [1] is 2.37%; in test [2] it was -2.92%.
On to `CCS(=O)(=O)c1ccccc1C(=O)NCc1ccnc(N(C)C)c1`, for which the Percent Effect is -3.31% in test [1] and -44.7% in test [2].
The like results for `CC(C)N1CCOCC2(CN(Cc3ccco3)CCO2)C1` (stereo not drawn) were, in that order, 1.82% and 5.04%.
As for `Cc1ccc(N2CCCC(NCc3nc(C)c(C)o3)C2)nn1` (stereo not drawn), the Percent Effect in test [1] is -0.975%; in test [2], -14.9%.
Regarding `O=C(c1ccccn1)N1CCN(c2ccc(-c3cccnc3)nn2)CC1`, the Percent Effect is -6.42% in test [1] and -48.3% in test [2].
In the same order, the values of `CC(=O)N1CCN(c2cc(C3CN(C)CCO3)nc(C)n2)CC1` (stereo not drawn) are 0.67% and -24.3%.
`COCc1cccc(NS(=O)(=O)c2cc(C(=O)O)cs2)c1`: the results for the Percent Effect in test [1] and in test [2] were 0.144% and -27.7%, respectively.
With `CCCC(=O)N1CCC2(CC1)CC(NC(C)=O)c1ccccc1O2` (stereo not drawn), the Percent Effect in test [1] is -5.26%; in test [2], -24.9%.
The like results for `O=C(c1cccc2c1OCO2)N1CCCC(n2cccn2)C1` (stereo not drawn) were, in that order, -0.706% and 17.8%.
With `CC(C)Cc1noc(CN2CCOC(Cn3cncn3)C2)n1` (stereo not drawn), the Percent Effect came to 1.02% in test [1] and 16.9% in test [2].
Consider `CC(C)NC(=O)[C@@H]1C[C@H](N)CN1C(=O)c1cc2ccccc2[nH]c1=O`, for which the Percent Effect in test [1] is -2.73%; in test [2], -0.544%.
For `Cc1csc(CNC(=O)NC2CCN(c3ncccn3)CC2)n1`, the Percent Effect in test [1] was 2.39%; in test [2], -1.46%.
Take `Cc1nccc([C@@H]2C[C@@H]3CCN(S(C)(=O)=O)C[C@H]3O2)n1`: the Percent Effect amounted to 2.92% in test [1] and 11.1% in test [2].
With `CC(C)n1cc(CN2CCCN(C(=O)c3nccnc3N)CC2)cn1`, the figures for the Percent Effect in test [1] and in test [2] were 6.6% and -11.2%, respectively.
`O=c1cc2c(nn1CN1CCN(c3cccc(Cl)c3)CC1)CCC2`: the Percent Effect in test [1] is -1.19%; in test [2], -4.9%.
Consider `CN(C)C[C@H]1OC[C@@H]2CCN(C(=O)c3cccn3C)C[C@@H]21`, for which the Percent Effect in test [1] is 0.607%; in test [2] it was -9.5%.
The like results for `CCN1CC(C(=O)NCc2ccccc2-n2cccn2)CC1=O` (stereo not drawn) were, in that order, 7.12% and 20.1%.
The like results for `CS(=O)(=O)NCCCN1CCCCC1c1cc2ccccc2[nH]1` (stereo not drawn) were, in that order, -1.17% and -11.8%.
The like results for `O=C(NCC1CC1)C1CCC2(CCN(C(=O)c3ccccn3)CC2)O1` (stereo not drawn) were, in that order, -1.39% and 1.47%.
Consider `CCc1cnc(N2CCC3(CC2)CN(c2cccnc2)C(=O)CO3)nc1`, for which the Percent Effect is 6.49% in test [1] and -6.76% in test [2].
In the same order, the values of `O=C(Nc1ccc(CCN2CCC(O)CC2)cc1)C1CCOCC1` are -1.86% and -38.6%.
Regarding `N#Cc1cccc(N2CC3(CCN(C(=O)c4cccnc4)C3)CC2=O)c1` (stereo not drawn), the figures for the Percent Effect in test [1] and in test [2] were 2.09% and -13.7%, respectively.
In the same order, the values of `COc1cc(C)nc(N2CCN(Cc3nccn3C)CC2)n1` are -1.39% and -9.36%.
Regarding `Cn1cc(CN2CCOC3(CCCN(C(=O)c4ccco4)C3)C2)cn1` (stereo not drawn), the figures for the Percent Effect in test [1] and in test [2] were -0.297% and -4.96%, respectively.
As to `CC(NC(=O)CCCOc1ccccc1Cl)c1ccncc1` (stereo not drawn), the Percent Effect was 5.49% in test [1] and -35% in test [2].
Consider `Cc1nc(CN2CCC3(CCN(c4ncc(F)cn4)C3)C2=O)cs1` (stereo not drawn), for which the results for the Percent Effect in test [1] and in test [2] were 7.33% and -9.92%, respectively.
The like results for `COc1ccc(OC)c(CN2CCCCCC2c2cccs2)c1` (stereo not drawn) were, in that order, -3.22% and -16.4%.
The like results for `CC(C)NS(=O)(=O)c1cc(C(=O)O)cc(-c2ccc(CN(C)C)cc2)c1` were, in that order, -3.46% and -20.1%.
In the same order, the values of `COc1cccc(CNCCc2cc(F)cc3c2OCOC3)c1` are -4.9% and -27.3%.
`Cc1ccc(-c2nc(CNCC3CN(C)CCO3)cs2)o1` (stereo not drawn): the results for the Percent Effect in test [1] and in test [2] were 1.27% and -23.7%, respectively.
In the case of `CCCS(=O)(=O)Nc1ccc2c(c1)OCC(C)(C)C(=O)N2C`, the Percent Effect was -4.25% in test [1] and -2.5% in test [2].
Regarding `COCC1CC2(CCN(C(=O)c3ccc(OC)c(Cl)c3)CC2)CO1` (stereo not drawn), the Percent Effect in test [1] is 0.918%; in test [2] it was -4.71%.
Consider `CCCn1ccc2ccc(NC(=O)N(C)CCOC)cc21`, for which the Percent Effect is -4.94% in test [1] and -13.1% in test [2].
In the same order, the values of `CCC1=N[C@@]2(CC[C@@H]3CN(Cc4ccc(Cl)cc4)C[C@@H]32)C(=O)N1C` are 3.65% and 3.45%.
On to `Cc1ccc(NC(=O)NC(C)c2nc[nH]n2)cc1` (stereo not drawn), for which the Percent Effect worked out at 4.39% in test [1] and 5.92% in test [2].
The like results for `CCc1ccc(S(=O)(=O)Nc2c(C)cccc2C(=O)O)s1` were, in that order, 0.112% and 25.9%.
The like results for `CCc1nnc2n1CCN(C(=O)c1ccc(C(F)(F)F)nc1C)C2` were, in that order, 1.43% and -8.18%.
In the same order, the values of `CN(CCOc1cccc(CNC(=O)C2CC2)c1)C1CCOCC1` are -1.13% and -0.044%.
Take `O=C(c1cccn1Cc1cccs1)N1CCN(C2CC2)CC1`: the results for the Percent Effect in test [1] and in test [2] were -1.4% and -1.86%, respectively.
The like results for `CCOCCOC(C)C(=O)NCc1cn2cc(Br)ccc2n1` (stereo not drawn) were, in that order, 1.62% and -14.8%.
Consider `CC(NC(=O)NCCCOC1CCCCC1)c1nncn1C` (stereo not drawn), for which the Percent Effect in test [1] was -3.32%; in test [2] it was -6.91%.
In the same order, the values of `COc1cccc(CN2CCCC(Nc3cccc(F)c3)C2)c1O` (stereo not drawn) are -1.31% and 11.2%.
Take `COc1ccc(COCC(O)CNC(=O)c2cnc(C)cn2)cc1` (stereo not drawn): the values for the Percent Effect in test [1] and in test [2] were 0.509% and -32.5%, respectively.
In the same order, the values of `Cc1cc(C)n(CC2CCCN2C(=O)c2ccc3c(c2)nnn3C)n1` (stereo not drawn) are 5.23% and -34.8%.
For the compound `CC(C)OCc1ccc(CNC(=O)CC(F)(F)F)cc1`, the Percent Effect in test [1] was -1.66%; in test [2], 12.4%.
`CC(NCc1ccccc1Br)c1ccc2[nH]c(=O)[nH]c2c1` (stereo not drawn): the Percent Effect in test [1] was 5.02%; in test [2], -5.76%.
The like results for `Cc1cnn(CC2CCCN2C(=O)c2ccc3cc[nH]c3c2)c1` (stereo not drawn) were, in that order, -4.26% and 1.09%.
The like results for `O=C(Nc1cnn(CCN2CCOCC2)c1)c1cc(F)ccc1F` were, in that order, 0.211% and 21.3%.
The like results for `CCCn1nc(C2CCNCC2)n(Cc2ccccc2)c1=O` were, in that order, -5.32% and -6.93%.
With `COc1ccc2c(c1)CN(Cc1nc3ccsc3c(=O)[nH]1)CC2`, the Percent Effect is -2.11% in test [1] and 10.8% in test [2].
Take `Cc1n[nH]c(C2CN(C(=O)c3cnc[nH]3)CCO2)n1` (stereo not drawn): the values for the Percent Effect in test [1] and in test [2] were 1.76% and 23.8%, respectively.
In the same order, the values of `O=C(Nc1cccc2c1CCCC2)C1CCCN1c1nccs1` (stereo not drawn) are 2.28% and -43.4%.
For the compound `CCn1c(C)nnc1CN(C)C1CCN(CCn2cccn2)C1` (stereo not drawn), the Percent Effect in test [1] is 1.41%; in test [2], 12.1%.
The like results for `Cc1cnn(CC2CCCCN2C(=O)c2ccc3nnc(C)n3c2)c1` (stereo not drawn) were, in that order, 10.3% and 21.9%.
The like results for `CC(C)NC(=O)[C@H]1C[C@@H]2[C@@H](C1)OCCN2Cc1cnn(C)c1` were, in that order, 2.71% and -17.8%.
On to `Cc1nn(C)c(C)c1C1COCCN1C(=O)c1ccccc1` (stereo not drawn), for which the results for the Percent Effect in test [1] and in test [2] were -8.71% and -37.5%, respectively.
In the same order, the values of `CCC(=O)N1CCC(Cc2nccnc2Nc2ccccn2)CC1` are -0.309% and 11.3%.
In the same order, the values of `Cc1cnn(CC2CCCCN2Cc2nnc(C3CC3)n2C)c1` (stereo not drawn) are -3.3% and 1.19%.
Take `Cc1cn2c(n1)CCC(NC(=O)c1cnc(C)nc1C(C)C)C2` (stereo not drawn): the Percent Effect in test [1] stood at 2.91%; in test [2], 20.9%.
In the same order, the values of `Cc1cc(C)n(C2CCCN(C(=O)CCNS(C)(=O)=O)C2)n1` (stereo not drawn) are -0.16% and -20%.

These data come from ChEMBL document CHEMBL3988442, “University of Dundee, Small-Polar-MMV Screening Library” (2021).
